This note sets out measurements from PubChem BioAssay (Tox21).

Values joined by “and” are separate entries in the source; they are usually repeats but may differ in a detail not shown here. Identical values can stand only once. Inconclusive results are not listed. Some structures have more than one record in an assay (separate samples or runs), and their calls can disagree. Active and inactive are the calls of the source. The call rests on the fitted dose curve; in most records, active means well fitted curve in the direction sought with a large enough effect in the repeat runs; inconclusive means weak or mixed curves; inactive means no such curve, though single readings can be large; an effect the other way counts as inactive or inconclusive.

The nature of assay [1]: A CellTox Green Cytotoxicity Assay to monitor cytotoxicity in HEK293 cells - 40 hour (AID 1224871). Further: nearly all actives have a fitted effect of over 45% in size. Further: potency means the concentration at half of the fitted maximal effect. Put shortly: (§1)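 Real-time, in one plate: 600 HEK293 cells/well with dead-cell DNA dye, pinned compound after 5 h, 37 C incubation over 40 h; viable cells give no appreciable fluorescence.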
The nature of assay [2]: qHTS RealTime-Glo MT Cell Viability Assay in HEK293 cells - 16 hour (AID 1224872). Further: top concentration of the series differs between compounds; nearly all actives have a fitted effect of over 50% in size. Put shortly: (§2)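 Assay medium contained NanoLuc luciferase plus cell-permeant prosubstrate, added with HEK293 cells at 600 cells/well. After 5 h at 37 C/5% CO2 compounds were added; plates stayed at 37 C for 40 h with serial luminescence reads.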
On the technique in general: In qHTS, concentration-response curves come from the screen itself.

Assay [3] in a line: qHTS RealTime-Glo MT Cell Viability Assay in HepG2 cells - 8 hour (AID 1224873). Further: nearly all actives have a fitted effect of over 55% in size. Put shortly: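 Real-time viability: cells seeded at 600 per well together with NanoLuc and cell-permeant prosubstrate, compounds added after 5 h incubation. Luminescence tracked at 0, 8, 16, 24, 32 and 40 h of exposure.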
The nature of assay [4]: qHTS RealTime-Glo MT Cell Viability Assay in HEK293 cells - 40 hour (AID 1224874). Further: nearly all actives have a fitted effect of over 50% in size. Further: potency means the concentration at half of the fitted maximal effect. The conditions noted are these: RealTime-Glo luminescence; max response: stronger effect = lower value. Put shortly: (§3)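 Kinetic, non-lysing viability readout. Seed HEK293 (600/well) with reagent, incubate 5 h at 37 C/5% CO2, pin 23 nL compound in DMSO, incubate at 37 C, read luminescence at 0, 8, 16, 24, 32, 40 h.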

A short description of assay [5]: A CellTox Green Cytotoxicity Assay to monitor cytotoxicity in HEK293 cells - 24 hour (AID 1224875). Further: series mostly up to about 77 µM; nearly all actives have a fitted effect of over 45% in size. Summed up:
as §1

Assay [6] in a line: A CellTox Green Cytotoxicity Assay to monitor cytotoxicity in HepG2 cells - 16 hour (AID 1224876). Further: nearly all actives have a fitted effect of over 45% in size. Put shortly:
(§4)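 Cytotoxicity was tracked as dead-cell DNA fluorescence in HepG2 cells treated with test compounds at 37 C; each time-point value comes from one kinetic series spanning 0, 8, 16, 24, 32 and 40 h.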

The nature of assay [7]: qHTS RealTime-Glo MT Cell Viability Assay in HepG2 cells - 32 hour (AID 1224877). Further: nearly all actives have a fitted effect of over 55% in size. Summed up: (§5)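 qHTS, HepG2, 600 cells/well, RealTime-Glo (NanoLuc + prosubstrate) added with cells; 5 h preincubation; DMSO compound addition; 37 C; luminescence at 0/8/16/24/32/40 h.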
Assay [8] can be described thus: A CellTox Green Cytotoxicity Assay to monitor cytotoxicity in HepG2 cells - 24 hour (AID 1224878). Further: nearly all actives have a fitted effect of over 45% in size. Further: potency means the concentration at half of the fitted maximal effect. Put shortly:
as §4

Assay [9] in a line: A CellTox Green Cytotoxicity Assay to monitor cytotoxicity in HepG2 cells - 40 hour (AID 1224879). Further: nearly all actives have a fitted effect of over 40% in size. Further: potency means the concentration at half of the fitted maximal effect. Summed up:
as §4

Assay [10] is described as follows: qHTS RealTime-Glo MT Cell Viability Assay in HEK293 cells - 0 hour (AID 1224880). Summed up: as §3
The nature of assay [11]: A CellTox Green Cytotoxicity Assay to monitor cytotoxicity in HEK293 cells - 32 hour (AID 1224881). Further: nearly all actives have a fitted effect of over 40% in size. Summed up: as §1
A short description of assay [12]: A CellTox Green Cytotoxicity Assay to monitor cytotoxicity in HepG2 cells - 0 hour (AID 1224882). Further: nearly all actives have a fitted effect of over 35% in size. Put shortly:
as §4

The nature of assay [13]: A CellTox Green Cytotoxicity Assay to monitor cytotoxicity in HepG2 cells - 32 hour (AID 1224883). Further: nearly all actives have a fitted effect of over 50% in size. Further: potency means the concentration at half of the fitted maximal effect. Put shortly:
as §4

The nature of assay [14]: A CellTox Green Cytotoxicity Assay to monitor cytotoxicity in HEK293 cells - 8 hour (AID 1224884). Further: nearly all actives have a fitted effect of over 35% in size. Put shortly:
as §1

The nature of assay [15]: qHTS RealTime-Glo MT Cell Viability Assay in HepG2 cells - 16 hour (AID 1224885). Further: nearly all actives have a fitted effect of over 50% in size. Summed up:
as §5

Assay [16] can be described thus: qHTS RealTime-Glo MT Cell Viability Assay in HEK293 cells - 24 hour (AID 1224886). Summed up:
as §2

The nature of assay [17]: qHTS RealTime-Glo MT Cell Viability Assay in HEK293 cells - 8 hour (AID 1224887). Put shortly:
as §3

Assay [18] in a line: A CellTox Green Cytotoxicity Assay to monitor cytotoxicity in HEK293 cells - 16 hour (AID 1224888). Further: nearly all actives have a fitted effect of over 35% in size. Summed up: as §1
Assay [19] is described as follows: qHTS RealTime-Glo MT Cell Viability Assay in HepG2 cells - 0 hour (AID 1224889). Further: nearly all actives have a fitted effect of over 50% in size. Summed up: as §5
Assay [20] is described as follows: A CellTox Green Cytotoxicity Assay to monitor cytotoxicity in HepG2 cells - 8 hour (AID 1224890). Further: nearly all actives have a fitted effect of over 45% in size. Summed up:
as §4
On the % scale 0 is the no-effect control and ±100 the full control effect.

Turning to `O=C(c1ccccc1)c1ccc(O)c(O)c1O`, the Potency entry in [1], in assay [2], in assay [3], in assay [5], in assay [6] and in assay [7] was “inactive” in each case. Further, the Potency entry in assay [8], in assay [9], in [10], in assay [11], in assay [12] and in [13] was “inactive” throughout. Also, the Potency result in assay [14], in assay [15], in [16], in [17], in assay [18] and in assay [19] was “inactive” in each case. In addition, the Potency entry in assay [20] was “inactive”. Besides, the max response in assay [4] was -18.4% (inactive).

Regarding `Cc1ccc([N+](=O)[O-])cc1N`, the Potency result in [1], in assay [2], in assay [3], in assay [5], in assay [6] and in [7] was “inactive” in each case. The Potency entry in assay [8], in assay [9], in assay [10], in assay [11], in assay [12] and in [13] was “inactive” in each case. Besides, the Potency entry in assay [14], in assay [15], in assay [16], in [17], in [18] and in assay [19] was “inactive” each time. In assay [20], the Potency result was “inactive”. The max response in [4] was 10.1% (inactive) and 0.36% (inactive).

Consider `CC(C)(CO)CO`, for which the Potency result in [1], in assay [2], in assay [3], in [5], in assay [6] and in assay [7] was “inactive” throughout. For the same compound, the Potency result in assay [8], in assay [9], in assay [10], in [11], in [12] and in assay [13] was “inactive” in each case. Moreover, the Potency result in assay [14], in [15], in assay [16], in assay [17], in assay [18] and in [19] was “inactive” each time. In addition, in assay [20], the Potency result was “inactive”. Also, the max response in [4] is 3.9% (inactive) and 0.954% (inactive).

As for `C1CCCNCC1`, the Potency result in assay [1], in assay [2], in assay [3], in assay [5], in assay [6] and in assay [7] was “inactive” throughout. The Potency entry in assay [8], in [9], in assay [10], in assay [11], in [12] and in assay [13] was “inactive” in each case. The Potency result in assay [14], in assay [15], in assay [16], in assay [17], in [18] and in assay [19] was “inactive” each time. Also, the Potency entry in [20] is “inactive”. In [4], the max response was 6.44% (inactive) and 0.666% (inactive).

Turning to `COC(=O)/C=C\C(=O)OC`, the Potency entry in assay [1], in assay [2], in assay [3], in assay [5], in assay [6] and in assay [7] was “inactive” each time. Also, the Potency entry in assay [8], in assay [9], in [10], in assay [11], in [12] and in [13] was “inactive” in each case. Further, the Potency entry in assay [14], in assay [15], in [16], in assay [17], in assay [18] and in assay [19] was “inactive” throughout. In addition, in assay [20], the Potency result is “inactive”. In addition, the max response in assay [4] was 12.2% (inactive) and 10.6% (inactive).

On to `Nc1nc(N)c2nc(-c3ccccc3)c(N)nc2n1`, for which the Potency result in [1], in [2], in assay [3], in assay [5], in assay [6] and in assay [7] was “inactive” throughout. Besides, the Potency result in assay [10], in [11], in assay [12], in assay [14], in assay [15] and in assay [16] was “inactive” in each case. Also, the Potency result in assay [17], in assay [19] and in [20] was “inactive” in each case. Moreover, the Potency in assay [4] was 24.8 µM (active) and 19.5 µM (active); in assay [8], 54.9 µM (active) and inactive; in assay [9] it was 49.5 µM (active) and 49 µM (active); in assay [13], 49.5 µM (active) and 49 µM (active). Further, the max response in assay [4] is -27.6% (inactive).

Take `CN1CCCC1=O`: the Potency result in [1], in [2], in [3], in [5], in assay [6] and in [7] was “inactive” each time. The Potency entry in assay [8], in assay [9], in assay [10], in assay [11], in assay [12] and in assay [13] was “inactive” each time. In addition, the Potency result in assay [14], in [15], in assay [16], in assay [17], in assay [18] and in assay [19] was “inactive” each time. Besides, the Potency entry in assay [20] is “inactive”. Besides, in [4], the max response was 8.67% (inactive) and -2.64% (inactive).

Turning to `CC(C)(C)NC[C@H](O)COc1nsnc1N1CCOCC1`, the Potency entry in [1] is “inactive and 3.38 µM (active)”. Also, the Potency result in assay [2], in assay [3], in assay [5], in [6], in assay [7] and in assay [8] was “inactive” in each case. Also, the Potency entry in [9], in [10], in assay [11], in [12], in assay [13] and in assay [14] was “inactive” throughout. In addition, the Potency entry in [15], in assay [16], in assay [17], in assay [18], in assay [19] and in assay [20] was “inactive” throughout. Also, in assay [4], the max response was -0.31% (inactive) and -1.2% (inactive).

As to `CCN(CC)CCNC(=O)c1ccc(N)cc1`, the Potency entry in assay [1], in assay [2], in [3], in assay [5], in assay [6] and in assay [7] was “inactive” each time. The Potency entry in [8], in assay [9], in assay [10], in assay [11], in assay [12] and in assay [13] was “inactive” each time. For the same compound, the Potency entry in assay [14], in assay [15], in [16], in assay [17], in assay [18] and in assay [19] was “inactive” each time. Moreover, in assay [20], the Potency entry was “inactive”. Besides, the max response in [4] was 3.82% (inactive) and 1.96% (inactive).

With `Cc1nnc(NS(=O)(=O)c2ccc(N)cc2)s1`, the Potency result in [1], in assay [2], in assay [3], in assay [5], in [6] and in assay [7] was “inactive” each time. Also, the Potency entry in assay [8], in [9], in assay [10], in [11], in assay [12] and in [13] was “inactive” each time. Besides, the Potency result in assay [14], in assay [15], in assay [16], in [17], in [18] and in assay [19] was “inactive” throughout. Further, the Potency result in assay [20] was “inactive”. The max response in assay [4] was -1.44% (inactive) and 9.25% (inactive).

For `NC(=O)NC(N)=O`, the Potency entry in assay [1], in [2], in assay [3], in [5], in [6] and in assay [7] was “inactive” each time. Besides, the Potency result in [8], in [9], in assay [10], in assay [11], in assay [12] and in assay [13] was “inactive” each time. Further, the Potency entry in [14], in assay [15], in [16], in assay [17], in assay [18] and in assay [19] was “inactive” in each case. In addition, the Potency result in assay [20] is “inactive”. Also, in [4], the max response is 1.11% (inactive) and 4.69% (inactive).

Take `CCCCC(=O)O`: the Potency result in assay [1], in assay [2], in assay [3], in [5], in [6] and in assay [7] was “inactive” each time. The Potency result in assay [8], in [9], in assay [10], in assay [11], in assay [12] and in assay [13] was “inactive” throughout. The Potency entry in assay [14], in [15], in assay [16], in assay [17], in [18] and in [19] was “inactive” in each case. Moreover, in assay [20], the Potency result is “inactive”. For the same compound, the max response in assay [4] was 6.05% (inactive) and 6.12% (inactive).

As for `COC(=O)OC`, the Potency result in assay [1], in assay [2], in [3], in assay [5], in assay [6] and in assay [7] was “inactive” in each case. The Potency entry in [8], in assay [9], in assay [10], in [11], in [12] and in assay [13] was “inactive” throughout. In addition, the Potency entry in [14], in [15], in [16], in [17], in assay [18] and in assay [19] was “inactive” each time. For the same compound, in assay [20], the Potency entry is “inactive”. For the same compound, in assay [4], the max response is 8.45% (inactive) and 1.69% (inactive).
